Results on 27 compounds are retold here after PubChem BioAssay AID1578 (Sanford-Burnham Center for Chemical Genomics, 2009).

Hit rate of the full screen: of about 290,000 compounds, about 3,000 (1%) were called active. The full list was thinned out, with actives kept by preference. Unmarked numbers belong to inactive results. Rule as the data show it: active = inhibition mostly above about 36% (no sharp cut-off); inactive = mostly below about 34%.

The nature of the assay: inhibition of NOD1-driven NF-kB reporter – cell-based, luminescence, uHTS, primary screen (AID 1578).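 Also: HEK-293T reporter cells stimulated with the NOD1 agonist gamma-tri-DAP.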 To be noted: NOD1-driven NF-kB luciferase reporter cells, at 4 µM, hits give high values.
For the compound `COc1ccc(Nc2nc3ccccc3nc2NS(=O)(=O)c2cccs2)c(OC)c1`, the inhibition is 18%.

Regarding `Clc1nc(-c2cccnc2)nc2scc(-c3ccccc3)c12`, the inhibition was -5%.

Regarding `NC1=NC(=O)/C(=C\c2cccnc2)S1`, the inhibition is 53.6% (active).

On to `O=c1[nH]ncc2c3ccccc3n(Cc3ccccc3)c12`, for which the inhibition was 36.5%.

`O=C(Cc1ccc(-c2ccccc2)cc1)Nc1ccccc1`: the inhibition is -1.9%.

Take `C=CCOC(=O)C1=C(C)Nc2nnnn2C1c1cc(OC)ccc1OC` (configuration not stated): the inhibition is -1.8%.

For `O=C(C1=NN[C@@H]2C(=O)N(c3ccccc3C(F)(F)F)C(=O)[C@H]12)c1cnccn1`, the inhibition is -13.1%.

On to `CC1=Nc2ccccc2/C1=C\c1sc(Nc2ccc(C)cc2)nc1O`, for which the inhibition was 1.1%.

Regarding `COCCn1c(C)cc(C2=NNC(=Nc3ccc(Cl)cc3Cl)SC2)c1C`, the inhibition is 13.9%.

In the case of `N[C@@H](Cc1cc(I)c(Oc2ccc(O)c(I)c2)c(I)c1)C(=O)O`, the inhibition was 14.2%.

As to `O=C1CCC(C(=O)Nc2ccccc2)N1` (configuration not stated), the inhibition is -23%.

With `Cc1ccc(CS(=O)(=O)CCC(=O)NCCC(C)C)cc1`, the inhibition is -16.6%.

`C=CCNC(=O)c1oc2ccc(S(=O)(=O)N3CCC4(CC3)OCCO4)cc2c1C`: the inhibition is -20.9%.

As to `COc1ccc(-c2cc(NCCc3ccncc3)n3ncnc3n2)cc1`, the inhibition was 2.6%.

Turning to `Cc1csc(=O)n1CC(=O)OCC(=O)Nc1cc(Cl)ccc1[N+](=O)[O-]`, the inhibition is -34.9%.

On to `CCOC(=O)C1=C(CC)Nc2ccccc2N=C1NC(=O)CCN1C(=O)C2CCCCC2C1=O` (configuration not stated), for which the inhibition is -14.8%.

Take `COc1ccc([N+](=O)[O-])c(S(=O)(=O)c2ccccc2)n1`: the inhibition was 61.7% (active).

On to `Cc1cc(-c2n[nH]c(=S)n2-c2ccc(C)c(C)c2)no1`, for which the inhibition was 84% (active).

As to `Nc1ccc(S(=O)(=O)Nc2nc3ccccc3o2)cc1`, the inhibition is -21.3%.

With `CCO[C@H]1OC(C(=O)NC2CC2)=C[C@@H](c2ccc(C(F)(F)F)cc2)[C@@H]1CCCO`, the inhibition was 1.4%.

Take `c1ccc(-c2noc(-c3ccc4ccccc4c3)n2)nc1`: the inhibition is 77.3%.

On to `O=c1c2ccccc2cnn1Cc1ccc(Br)cc1F`, for which the inhibition was -29.7%.

As for `CCc1cc(-c2[nH]ncc2-c2ccc3c(c2)OCO3)c(O)cc1O`, the inhibition is 97.7% (active).

With `Cc1cc(C(=O)N2CCN(Cc3ccccc3)CC2)ccc1[N+](=O)[O-]`, the inhibition was 0.5%.

On to `O=C(NCC(=O)N(c1ccc(Cl)cc1)C(C(=O)NC1CCCC1)c1cccnc1)c1ccco1` (configuration not stated), for which the inhibition is 6%.

As for `O=NN(CCc1ccncc1)c1ccc(OCc2ccccc2)cc1`, the inhibition was 43.7% (active).

For the compound `COc1ccc(-c2cc(C(F)(F)F)nc(-n3cncn3)n2)cc1`, the inhibition was 18.2%.
